Test results reported in PubChem BioAssay AID504843 (Broad Institute, 2011).
Screen size: about 1,200 compounds; about 360 (30%) were called active. How the calls were made is not given here. A selection follows. Potency and affinity values are given separately.

Assay: antibacterial activity by ATP level – BacTiter-Glo luminescence, cherry-picked samples, counter-screen, dose response (AID 504843);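 further: growth measured after 8 h incubation at 30 °C; 0% = median of sample compound wells and -100% = antibiotic control wells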
Conditions: bacterial growth; series mostly up to 15 µM; activity change, negative = inhibition: at the top concentration

SMILES	activity change, negative = inhibition
Cc1ccc(C)c(S(=O)(=O)Nc2cc(SCC(=O)O)c(O)c3ccccc23)c1	-2.04% (inactive)
CC1(C)c2ccccc2N2CC(=O)NC21/C=C/c1ccco1 (stereo unspecified)	-2.83% (inactive)
C=CCn1cccc(C(=O)Nc2ccc(OC)cc2)c1=O	-12.5% (inactive)
C=CCNC(=S)Nc1cccc2[nH]ncc12	-0.478% (inactive)
O=[N+]([O-])c1cccc(N(CC(O)CN2CCCCC2)S(=O)(=O)c2ccccc2)c1 (stereo unspecified)	-3.49% (inactive)
COc1cccc(CN2CCN(C(=O)c3ccco3)CC2)c1	18.3% (inactive)
CCC(CO)NC(=O)c1cccc(S(=O)(=O)N2c3ccccc3CC2C)c1 (stereo unspecified)	9.79% (inactive)
Nc1ccc(S(=O)(=O)N2CCCc3ccccc32)cc1	-21.1% (inactive)
COc1ccc(S(=O)(=O)Nc2nc3c(s2)CCCC3)cc1	12.9% (inactive)
O=C(COC(=O)c1cccc(S(=O)(=O)N2CCc3ccccc32)c1)Nc1ncc(C(F)(F)F)cc1Cl	2.36% (inactive)
C[C@H]1NC(=O)[C@@]2(C)[C@@H](c3ccccc3)[C@H]3COc4ccccc4[C@H]3N2C1=O	-2.87% (inactive)
CCNc1nc(SCCOc2ccc(C)cc2)nc(N(C)C)n1	-1.81% (inactive)
CCC1SC(C)C/C(=N/NC(N)=O)C1C (stereo unspecified)	17.8% (inactive)
CN(C)c1cccc(C(=O)N/N=C/c2ccccc2F)c1	-8.46% (inactive)
CCOC(=O)c1ccc(NC(=O)c2cn(CCC#N)nc2-c2ccc3c(c2)OCCO3)cc1	15.1% (inactive)
O=C(NCc1cccnc1)c1cccc(-c2cc3ccccc3oc2=O)c1	13.5% (inactive)
Cc1cnc(C(=O)OCC(=O)Nc2sc3c(c2C#N)CCC3)cn1	5.17% (inactive)
CC1CCN(C(=O)c2ccc(S(=O)(=O)N3CCCC3)cc2)CC1	-11.1% (inactive)
CCOC(=O)C1CCN(C(=O)Nc2ccc(C)c(Cl)c2)CC1	2.75% (inactive)
CC(=O)Oc1ccc(C(=O)Nc2ccccc2C(=O)N2CCCCC2)cc1	-5.23% (inactive)
Cc1ccccc1C(=O)N1CCN(c2ccc(NC(=S)NC(=O)c3cccs3)cc2)CC1	-13.8% (inactive)
CCc1ccc2c(COC(=O)C3CC(=O)N(CCc4ccccc4)C3)cc(=O)oc2c1 (stereo unspecified)	-8.14% (inactive)
CCn1c(SCC(=O)c2ccccc2)nnc1-c1cccnc1	4.29% (inactive)

SMILES	activity change, negative = inhibition
CN(C)c1nc(NCc2ccccc2)nc(SCC(N)=O)n1	0.62% (inactive)
CCOC(=O)C(C(=O)Nc1ccc(C)cc1)C1CCCCC1 (stereo unspecified)	2.6% (inactive)
COc1ccc(NC(=O)COCC(=O)Nc2ccc(C)cc2)cc1	2.25% (inactive)
CC(C)(C)CC(=O)Nc1cccc(-c2cn3cccnc3n2)c1	-11.7% (inactive)
CCCCOc1ccc(NC(=O)c2cc(F)c(F)cc2Cl)cc1	-13.8% (inactive)
Cc1ccc(OCCNS(=O)(=O)c2ccc(N3CCCC3=O)cc2)cc1C	-1.98% (inactive)
CCc1ccc(NC(=O)Nc2cc(C(=O)NCC3CCCO3)ccc2N2CC3CC(C2)c2cccc(=O)n2C3)cc1 (stereo unspecified)	-0.12% (inactive)
COc1ccccc1OCCNC(=O)C1CCN(C(C)=O)CC1	8.06% (inactive)
CC(C)(C)OC(=O)NCCCCCNC(=O)c1[nH]cnc1C(=O)NC1CCN(C(=O)OC(C)(C)C)CC1	-4.62% (inactive)
Cc1cc(C)cc(-n2c(C)cc(/C=C3\C(=N)N4N=C(CC(C)C)SC4=NC3=O)c2C)c1	0.158% (inactive)
O=C(NNc1ccnc2cc(Cl)ccc12)C1CCCCC1	-7.77% (inactive)
COc1ccc(CCNC(=O)/C=C/c2ccco2)cc1OC	0.154% (inactive)
Cc1ccc(CN(C(=O)c2sc3ccccc3c2Cl)C2CCS(=O)(=O)C2)cc1 (stereo unspecified)	9.82% (inactive)
O=C(O)[C@H](CO)Nc1ncnc2sc3c(c12)CCC3	11.8% (inactive)
O=C(CCNS(=O)(=O)c1ccccc1C(F)(F)F)N1CCN(c2ccccc2O)CC1	9.42% (inactive)
CCN(CC)C(=O)CSc1nc2ccccc2o1	16.9% (inactive)
CCCCN(CC)CCNC(=S)Nc1ccc2nc(N3CCN(C)CC3)cc(C)c2c1	1.76% (inactive)
O=C(Nc1ccc(C2=NCCN2)cc1)c1ccc(C(=O)Nc2ccc(C3=NCCN3)cc2)c([N+](=O)[O-])c1	6.04% (inactive)
CC(=O)Nc1ccc(Nc2nc(C)c([N+](=O)[O-])c(N(C)c3ccccc3)n2)cc1	15.8% (inactive)
CC1CN(C(=O)c2cc3cc([N+](=O)[O-])ccc3oc2=O)CC(C)O1 (stereo unspecified)	3.61% (inactive)
O=C(CSC1=NCCS1)c1ccc(Cl)cc1	9.01% (inactive)
Cc1[nH]c2ccccc2c1Cc1nnc(SCC(N)=O)o1	1.89% (inactive)
CCNc1c(NS(=O)(=O)c2ccc(OC)cc2)c(=O)oc2ccccc12	-17.3% (inactive)

SMILES	activity change, negative = inhibition
COc1ccc(-c2cc(C)no2)cc1S(=O)(=O)NCCCN1CCCCCC1	-7.18% (inactive)
COc1ccccc1N1CCN(c2nc(-c3ccccc3)cc(C(F)(F)F)n2)CC1	-0.607% (inactive)
CCNc1nc(NCC)nc(OCCOC(C)=O)n1	-9.52% (inactive)
Nc1cc(N)nc(SCc2ccc(Cl)cc2)n1	4.2% (inactive)
Cc1cccc(NC(=O)c2cc(S(=O)(=O)N3CCC4(CC3)OCCO4)ccc2F)c1	-2.34% (inactive)
O=C(Nc1ccccc1F)c1ccc([N+](=O)[O-])s1	17.9% (inactive)
c1ccc2c(N3CCOCC3)nc(-c3ccncc3)nc2c1	-1.69% (inactive)
CCNC(=O)NC(=O)C(C)OC(=O)C1CCN(S(=O)(=O)c2ccccc2F)CC1 (stereo unspecified)	18.5% (inactive)
Cc1ccc(C)c(SCC(=O)Nc2cccc(S(=O)(=O)NC3=NCCCCC3)c2)c1	8.62% (inactive)
Cc1cc(C)c(S(=O)(=O)N2CCN(C(=O)CN3C(=O)NC4(CCCC4)C3=O)CC2)c(C)c1	6.89% (inactive)
Cc1ccc(CCNC(=O)CCS(=O)(=O)c2cc3c(cc2C)NC(=O)CO3)cc1	7.13% (inactive)
CN(Cc1ccccc1)c1ncnc2sccc12	5.73% (inactive)
CC(C)(C)CC(=O)Nc1ccc(Nc2ccccc2)cc1	-10.5% (inactive)
Cc1cccc(NC(=O)[C@H](Cc2ccccc2)NC(=O)OCc2ccccc2)c1	-12.2% (inactive)
CSc1ncccc1C(=O)OCC(=O)N(C)c1c(N)n(Cc2ccccc2)c(=O)[nH]c1=O	-15.7% (inactive)
CC(C)CN(C(=O)COC(=O)c1ccccc1NCc1ccco1)c1c(N)n(Cc2ccccc2)c(=O)[nH]c1=O	14.3% (inactive)
COC(=O)C[C@H]1c2cc(F)cc(F)c2S(=O)(=O)N1C1CCN(Cc2ccccc2)CC1	8.72% (inactive)
CCCCN(CC)CCNS(=O)(=O)c1ccc2c(c1)oc(=O)n2C	2.71% (inactive)
O=C(Cn1c(=O)oc2cc(S(=O)(=O)N3CCc4ccccc43)ccc21)N1CCCCC1	-6.67% (inactive)
CCOc1cc(/C=N/NC(=O)C(=O)NCc2cccnc2)ccc1O	-2.33% (inactive)
COc1ccccc1C(=O)Nc1ccc2c(c1)CN(Cc1cnc(C)s1)CC2	11% (inactive)
Cc1ccccc1NC(=S)N1CCN(Cc2ccc3c(c2)OCO3)CC1	0.01% (inactive)
Cc1cccc(NC(=O)CNC(=O)CN2C(=O)NC3(CCc4ccccc43)C2=O)c1C (stereo unspecified)	-4.94% (inactive)

SMILES	activity change, negative = inhibition
Cc1ccc(C)c(NC(=O)CN(C)C(=O)c2cccc(S(=O)(=O)N(C)C)c2)c1	-5.14% (inactive)
CC1CCN(c2ccc(C(=O)NCc3ccco3)cc2[N+](=O)[O-])CC1	-10.9% (inactive)
CCN(CC)S(=O)(=O)c1cc(NC(=O)c2ccc(-n3cncn3)c([N+](=O)[O-])c2)ccc1C	6.68% (inactive)
CC1(C)C2CCC1(C)C(NC(=O)/C=C/c1ccccc1)C2 (stereo unspecified)	-17.4% (inactive)
O=c1oc2ccccc2c(N2CCC(c3ccccc3)CC2)c1[N+](=O)[O-]	-11.2% (inactive)
Cc1ccccc1N/N=C/c1ccc(C#N)cc1	13.8% (inactive)
Cc1ccc(-c2nn(-c3ccccc3)cc2CC(=S)N2CCOCC2)cc1	16.7% (inactive)
O=C(CSc1nnc(-c2ccccc2)n1C1CCCCC1)N1CCCC1	-4% (inactive)
Cc1cccc(-n2c(SCC(=O)NC3CCCC3)nnc2-c2ccoc2C)c1	4.43% (inactive)
Cc1ccc(C2CC(c3ccccc3)n3ncnc3N2)cc1 (stereo unspecified)	15.1% (inactive)
CCn1c(C)cc(/C=C2/NC(=O)N(Cc3ccccc3F)C2=O)c1C	-2.29% (inactive)
CC(=O)Nc1cccc(Oc2nc(C(F)(F)F)nc3ccccc23)c1	7.17% (inactive)
COc1cccc(NC(=O)c2ccc3c(SCC(=O)O)c4c(nc3c2)CCCC4)c1	-8.76% (inactive)
Cc1ccc(OCCOCCNC(C)(C)C)c([N+](=O)[O-])c1	13.6% (inactive)
N#Cc1ccccc1CSc1ccccn1	-0.492% (inactive)
CC(CN1CCOCC1)(NS(=O)(=O)c1ccccc1)c1ccccc1 (stereo unspecified)	-7.28% (inactive)
O=C(CNC1CCCCCC1)Nc1ccccc1N1CCCCC1	2.03% (inactive)
O=C(CNC1CCCCC1)Nc1cc(S(=O)(=O)N2CCOCC2)ccc1Cl	11.2% (inactive)
O=C(NCCOC(=O)c1cccs1)c1cccnc1	-11.1% (inactive)
COc1ccc(OC)c(-n2c(SCC(=O)N3CCc4ccccc43)nc3c(c2=O)SCC3)c1	-3.67% (inactive)
Fc1cccc(NC(=S)NCCCN2CCOCC2)c1	17.8% (inactive)
O=C(Cn1nc(C(=O)O)c2ccccc2c1=O)NCc1ccco1	16.7% (inactive)
O=C1CCCN1Cc1ccccc1	1.89% (inactive)

SMILES	activity change, negative = inhibition
N#C/C(=C(/O)CN1CCN(c2ccccc2F)CC1)c1nc(-c2ccc(Cl)cc2)cs1	-2.75% (inactive)
C[C@@H]1CN([C@H](C)CO)C(=O)c2cc(NS(=O)(=O)c3cccs3)ccc2O[C@H]1CN(C)Cc1ccccc1	16.7% (inactive)
COc1cc(/C=N/NC(=O)c2ccccn2)ccc1OC(=O)c1ccc(Br)cc1	-2.98% (inactive)
C(=N\Nc1ccccn1)/c1ccc(N2CCOCC2)cc1	-20.3% (inactive)
Cn1c(Cn2c(=O)sc3ccccc32)nnc1SCc1ccccc1F	-14.5% (inactive)
CCCCCCc1ccc(N2C[C@H](Cc3ccccc3)[C@@H](CC(=O)NCc3ccc(OC)cc3)C2=O)cc1	5.21% (inactive)
CCCC(=O)c1c[nH]c(C(=O)N2CCOCC2)c1	-14.1% (inactive)
CCCNC(=O)COc1coc(CN2CCN(c3ccccc3F)CC2)cc1=O	6.92% (inactive)
CCCc1[nH]nc2c1C(c1ccc(OC(=O)c3ccco3)cc1)C(C#N)=C(N)O2 (stereo unspecified)	6.6% (inactive)
CC(=O)c1ccc([C@H]2C[C@@]34CN(C(=O)OC(C)(C)C)S(=O)(=O)[C@H]3C[C@H]2O4)cc1	17% (inactive)
CCOC(=O)CSc1nnc(CNC(=O)c2ccc([N+](=O)[O-])cc2)n1C	-4.14% (inactive)
NC(=O)c1cc2ccc(O)cc2oc1=Nc1ccccc1	0.396% (inactive)
Cc1ccc(NCc2nnc3n2CCCCC3)c(C)c1	5% (inactive)
C[C@H](NS(=O)(=O)c1ccc(Cl)c(Cl)c1)C(=O)OCc1cc(=O)n2cc(Br)ccc2n1	2.78% (inactive)
COc1ccc(NS(=O)(=O)c2cc(NC(=O)CCc3ccc(OC)c(OC)c3)ccc2N2CCOCC2)cc1	-7.67% (inactive)
Cc1ccc(NC(=S)NC(=O)c2ccc(F)cc2)cc1S(=O)(=O)Nc1ccccc1Cl	13.8% (inactive)
CCOC(=O)c1c(NC(NC(C)=O)C(Cl)(Cl)Cl)sc(C(C)=O)c1C (stereo unspecified)	-8.99% (inactive)
OCc1ccnc2c(O)cccc12	17.6% (inactive)
CCOC(=O)/C(C#N)=C/c1ccc(OCC(=O)Nc2ccccc2)c(OC)c1	-1.9% (inactive)
